# According to PubChem BioAssay (Tox21):
# Inconclusive results are not listed. Calls of active or inactive are those of the source. Calls follow the shape of the full dose curve.
# Experiment: qHTS assay to identify small molecule agonists of the endoplasmic reticulum stress response signaling pathway - cell viability counter screen (AID 1159517); also: nearly all actives have a fitted effect of over 50% in size
# Conditions: ESRE-bla HeLa viability, CellTiter-Glo luminescence, 5 h; series mostly up to 61 µM; activity change, negative = cytotoxicity: at the top concentration
# From the text: U.S. Tox21 Program National Center for Advancing Translational Sciences [NCATS] NIH Chemical Genomics Center [NCGC] U.S. Environmental Protection Agency [EPA] National Institutes of Environmental Health Sciences [NIEHS] National Toxicology Program [NTP] U.S. Food and Drug Administration [FDA] Tox21 Assay Overview: Endoplasmic Reticulum (ER) plays an important role in cellular signaling, protein folding/maturation, stress response, lipid biosynthesis, calcium storage and release etc. Under stress conditions, proteins in ER misfold or unfold, and leading to the expression of ER stress responsive genes. ER stress has been associated with a variety of pathophysiological conditions such as cancer, inflammation, neurodegenerative diseases, diabetes, ischemic heart disease etc. To identify the compounds that induce ER stress response, an ER stress reporter cell line, CellSensor ESRE-bla HeLa (Life Technologies, Carlsbad, CA) containing a beta-lactamase reporter gene under control of the Endoplasmic reticulum Stress Response Element (ESRE) was used to screen Tox21 10K compound library. The cytotoxicity of the Tox21 compound library against the ESRE-bla HeLa cell line was tested in parallel by measuring cell viability using the CellTiter-Glo assay in the same wells.
# Tox21 Assay Protocol Summary: ESRE-bla HeLa cells were dispensed at 1,500 cells/6 uL of assay medium per well into black wall/clear-bottom 1536-well plates using a Multidrop Combi (ThermoFisher Scientific, Waltham, MA) dispenser. After the assay plates were incubated at 37 C and 5% CO2 for an overnight, 23 nL of compounds dissolved in DMSO, positive controls or DMSO only was transferred to the assay plate by a Pintool station (Kalypsys, San Diego, CA). The assay plates were incubated at 37 C and 5% CO2 for 5 hr. One uL of LiveBLAzer B/G FRET substrate (Life Technologies) was added using a FRD (Flying Reagent Dispenser, Aurora Discovery, San Diego, CA) and the plates were incubated at room temperature for 2 hr. Fluorescence intensity (405 nm excitation, 460 nm and 530 nm emissions) was measured using an Envision plate reader (PerkinElmer, Shelton, CT). For cytotoxicity, 4 ul/well of CellTiter-Glo reagent was added into the assay plates using an FRD. After 30 min incubation at room temperature, the luminescence intensity was measured using a ViewLux plate reader (PerkinElmer).
# % is scaled to controls: 0 for no effect and ±100 for the full control effect.
row,SMILES,"activity change, negative = cytotoxicity"
1,CC(C)CCCC(=O)O,-8.45% (inactive)
2,C/C=C/C=C/CCCCCCCO,0.158% (inactive)
3,COC(=O)[C@@H]1CC2=CC(=O)CC[C@]2(C)[C@@]23O[C@@H]2C[C@@]2(C)[C@@H](CC[C@@]24CCC(=O)O4)[C@H]13,0.885% (inactive)
4,Nc1ccc(Cl)cc1[N+](=O)[O-],5.49% (inactive)
5,Fc1c(F)c(F)c(Br)c(F)c1F,23.2% (inactive)
6,CCCOCCOCCO,-6.34% (inactive)
7,COCC(O)CO (stereo not given),-18.7% [at 78.8 µM] (inactive)
8,CCCCOC(=O)CCS,-2.47% (inactive)
9,CC(C)(CCl)c1ccccc1,15.3% (inactive)
10,CC(=O)Oc1ccc(C(=C2CCCCC2)c2ccc(OC(C)=O)cc2)cc1,-5.9% (inactive)
11,COc1ccc(C(=O)c2cccc(O)c2)c(OC)c1,1.37% (inactive)
12,Cc1ccc(S(=O)(=O)NC2CCCCC2)cc1,-24.5% (inactive)
13,CC1(C)O[C@@H]2C[C@H]3[C@@H]4CCC5=CC(=O)C=C[C@]5(C)[C@H]4[C@@H](O)C[C@]3(C)[C@]2(C(=O)CO)O1,1.03% (inactive)
14,CCN(Cc1cccc(S(=O)(=O)O)c1)c1ccc(C(=C2C=CC(=[N+](CC)Cc3cccc(S(=O)(=O)[O-])c3)C=C2)c2ccccc2)cc1,2.27% (inactive)
15,CC(C)C(OC(=O)c1ccccc1)C(C)(C)COC(=O)c1ccccc1 (stereo not given),-13.6% (inactive)
16,CCCCCCCCCOC(C)=O,21.3% (inactive)
17,CC1CC(O)CC(C)(C)C1 (stereo not given),-5.51% (inactive)
18,CNCCCC1c2ccccc2C=Cc2ccccc21,-0.87% (inactive)
19,O=[N+]([O-])c1cccc(S(=O)(=O)NCCNS(=O)(=O)c2cccc([N+](=O)[O-])c2)c1,5.05% (inactive)
20,Cc1ccc(S)cc1,-29.1% (inactive)

row,SMILES,"activity change, negative = cytotoxicity"
1,CCOC(=O)C(C)Oc1ccc(Oc2nc3ccc(Cl)cc3o2)cc1 (stereo not given),11.8% (inactive)
2,Oc1ccc(Nc2ccccc2)cc1,3.74% (inactive)
3,O=C(O)c1cccc(O)c1,8.56% [at 78.8 µM] (inactive)
4,CN1CCCN=C1/C=C/c1cccs1,1.01% (inactive)
5,N#C[C@@H]1C[C@@H]2C[C@@H]2N1C(=O)[C@@H](N)C12CC3CC(CC(O)(C3)C1)C2,-11.4% (inactive)
6,CCC(C)=O,-0.476% (inactive)
7,COCCOC(=O)C1=C(C)NC(C)=C(C(=O)OC/C=C/c2ccccc2)C1c1cccc([N+](=O)[O-])c1 (stereo not given),0.734% (inactive)
8,O=C(O)c1ccccc1NCCc1ccccc1,3.19% (inactive)
9,C=CC(=O)NCOCC(C)C,-16.8% (inactive)
10,Cc1c(C(=O)NN2CCCCC2)nn(-c2ccc(Cl)cc2Cl)c1-c1ccc(Cl)cc1,-9.96% (inactive)
11,OCC1CC=CCC1 (stereo not given),22.9% (inactive)
12,O=C(c1ccc(O)cc1)c1ccc(Cl)cc1,-17.4% [at 78.8 µM] (inactive)
13,CSc1ccc(Oc2ccc(S(N)(=O)=O)cc2CN(C)C)cc1C,2.71% (inactive)
14,CN1Cc2cc(C(=O)N3CCC(C4CCNCC4)CC3)ccc2N[C@@H](CC(=O)O)C1=O,15.6% (inactive)
15,CNC(=S)NC,-0.451% (inactive)
16,CC1(C)C2=CCCC(C)(C)[C@]23CC[C@H]1C3,-7.95% (inactive)
17,OCCSc1ccccc1,-6.67% (inactive)
18,CCCOc1ccc(S(=O)(=O)N2CCN(CC)CC2)cc1-c1nc2c(CC)n(Cc3ccccn3)nc2c(=O)[nH]1,-0.0984% (inactive)
19,CCC(=O)Oc1ccc(/C(CC)=C(\CC)c2ccc(OC(=O)CC)cc2)cc1,19.4% (inactive)
20,CC(=O)CC(c1ccc([N+](=O)[O-])cc1)c1c(O)c2ccccc2oc1=O (stereo not given),18.1% (inactive)
